Results: PubChem BioAssay (NCI)
This is part of a sample that, as a whole, favours compounds with a hit. Of some 79,000 tested, about 15% had one in any assay. Unmarked numbers belong to inactive results. Active and inactive are the calls of the source. Rule as the data show it: active = growth inhibition above about 70%; inactive = the rest.

Assays:
[1] = NCI Yeast Anticancer Drug Screen. Data for the rad50 strain (AID 155);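 also: 0% = growth of vehicle-only cultures of the same strain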; settings: S. cerevisiae rad50 strain growth inhibition; at 50.0 µM; stronger effect = higher value
Outline: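 Genetically altered yeast (DNA repair pathway); compound treatment; growth inhibition vs vehicle ctrl.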

[2] = NCI Yeast Anticancer Drug Screen. Data for the mec2-1 strain (AID 157); settings: S. cerevisiae mec2-1 strain, at 50.0 µM, stronger effect = higher value
Outline: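 mec2-1 yeast strain, carrying an alteration in DNA damage repair or cell cycle control, was exposed to compounds; growth inhibition was measured relative to vehicle-treated controls.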

[3] = NCI Yeast Anticancer Drug Screen. Data for the sgs1 mgt1 strain (AID 161);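 also: 0% = growth of cultures given vehicle only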; settings: S. cerevisiae sgs1 mgt1 strain, at 50.0 µM, stronger effect = higher value
Outline: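 Compounds are added to genetically altered yeast, and growth is compared with cultures given vehicle alone to give percent inhibition.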

[4] = NCI Yeast Anticancer Drug Screen. Data for the cln2 rad14 strain (AID 165);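 also: 0% = growth equal to vehicle treated cultures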; settings: S. cerevisiae cln2 rad14 strain, at 50.0 µM, stronger effect = higher value
Outline: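 Yeast carrying cln2 and rad14 alterations (cell cycle control and DNA damage repair) were exposed to compounds. Growth inhibition was measured against vehicle-treated controls.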

[5] = NCI Yeast Anticancer Drug Screen. Data for the bub3 strain (AID 167); settings: S. cerevisiae bub3 mutant strain, at 50.0 µM, stronger effect = higher value
Outline: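 Yeast carrying a defined mutation is treated with each compound, and growth is compared with that of vehicle-exposed cells to give inhibition.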

[6] = NCI Yeast Anticancer Drug Screen. Data for the mlh1 rad18 strain (AID 175); settings: S. cerevisiae mlh1 rad18 strain growth inhibition; at 50.0 µM; stronger effect = higher value
Outline: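 Growth inhibition of the yeast strain was measured after compound exposure and expressed relative to vehicle-treated controls. The strain carries defined defects in DNA damage repair.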

| Compound | growth inhibition [1] | growth inhibition [2] | growth inhibition [3] | growth inhibition [4] | growth inhibition [5] | growth inhibition [6] |
| --- | --- | --- | --- | --- | --- | --- |
| CCCCC(O)(CCCC)C(C)(C)C | 3.7% | 4.05% | 0.6% | -30.9% | -0.2% | 9.3% |
| COc1ccc2c3c([nH]c2c1)CCN(CCCC(=O)c1ccc(F)cc1)C3 | -8.15% | -4% | 42.6% | 31.1% | 45.2% | 1.8% |
| O=C(OCC(OC(=O)c1ccccc1)C(OC(=O)c1ccccc1)C(O)C(O)CO)c1ccccc1 (stereo unspecified) (tested in a mixture with another compound) | -6.8% | -4.1% | 9.55% | -17.9% | -12.2% | 28.6% |
| O=C(NNC(=O)c1ccc2ccccc2c1)c1ccc(Cl)c(Cl)c1 | -13.3% | -23.3% | -2.65% | 17.1% | -5.25% | -14.1% |
| CC[N+](C)(CC)CCOC(=O)C(c1ccccc1)C(O)C1CCCC1 (stereo unspecified) | -6.85% | 3.45% | -0.2% | -6.2% | 20.9% | -8.15% |
| CCOC(=O)CCC(NC(=O)c1ccc(N=Cc2nc3ccccc3nc2-c2ccccc2)cc1)C(=O)OCC (stereo unspecified) | 4.35% | 0.95% | 6.8% | 14.5% | 11.8% | -7.7% |
| CCCCCCCCCCCCCCCCc1c(C(=O)OC)nc(NN)[nH]c1=O | -6.3% | 5.2% | -26.5% | -2.85% | 2.1% | -12.8% |
| O=C1c2ccccc2C(=Cc2cccnc2)c2ccccc21 | 35.3% | 31.9% | 30.1% | 20.2% | 55.1% | 40.7% |
| CC1(c2ccc3cccc(F)c3c2)OC(=O)c2ccccc21 (stereo unspecified) | 2% | 1.65% | -2.95% | -68.8% | -4.25% | -12.7% |
| Cc1cccc2c1Oc1ccccc1C2N1C(=O)c2ccccc2C1=O (stereo unspecified) | 6.65% | 2.5% | 4.9% | 25.4% | 9.95% | 6.35% |
| CN(/N=C1\C(=O)Nc2ccccc21)c1ccccc1 | 4.65% | -3.15% | 13.6% | -37.9% | 3.85% | 17.6% |
| NC1CC(=O)c2sccc21 (stereo unspecified) | 9.8% | 2.15% | 16.8% | 9.2% | 17.8% | 1.25% |
| COC(=O)c1c2c(cc3c1CC1(Cc4cc5c(cc4C1)CCCC5)C3)CCCC2 | -6.3% | -16.4% | -21.9% | 12.3% | -5.8% | 7.35% |
| CC(C)C(O)C(=O)C(O)C(C)C (stereo unspecified) | -13.4% | -8.2% | 4.5% | 15.7% | 3.4% | -10.9% |
| ClC1C2c3ccccc3C1C1C2C2(c3ccccc3)OC1(c1ccccc1)c1ccccc12 (stereo unspecified) | 12.7% | 1.65% | -3.2% | -60.1% | -2% | 0.2% |
| CCCC1=C(CC)C(C(=O)Nc2c(C)cccc2C)=NC(S)N1 (stereo unspecified) | -11.8% | -15.6% | 0.65% | 14.5% | 1.15% | -19.1% |
| CC(C)NC(=O)CC(NCc1ccccc1)C(=O)O (stereo unspecified) | 5.85% | 6.8% | 21.1% | 9.5% | -6.8% | 10.2% |
| COc1ccc(/C=C/C(=O)c2ccc(Br)cc2)cc1 | -33.4% | -67.5% | -34.2% | 2.75% | -14.4% | -44.3% |
| COC(=O)C1C2C=CC(O2)C1C(=O)OC (stereo unspecified) | -2.15% | -1.75% | -9.75% | -51.6% | 14.1% | -7.45% |
| Cc1ccc(S(=O)(=O)Oc2ccccc2C(=O)O)cc1 | -7.9% | -14.7% | -12.3% | -55.3% | 14.4% | -13.5% |
| COS(=O)(=O)OC1(SC)C=C(c2ccccc2)SS1 (stereo unspecified) | 73% (active) | 28.1% | 29.2% | 9.5% | 20.3% | 72.6% (active) |

| Compound | growth inhibition [1] | growth inhibition [2] | growth inhibition [3] | growth inhibition [4] | growth inhibition [5] | growth inhibition [6] |
| --- | --- | --- | --- | --- | --- | --- |
| CCN(CC)CCCC(C)Nc1nccc(/C=C/c2ccc(Cl)cc2)n1 (stereo unspecified) | 9.9% | 16.3% | 28.9% | -1.1% | 14% | 41.7% |
| C=CCOC(=O)CC=C | -8.7% | -3.1% | 4.75% | 6.7% | -11.4% | 5.3% |
| CCc1ccc(C(=O)CN2CCCc3ccccc32)cc1 | -13.4% | 0.7% | -6.55% | -17.2% | 1.95% | -13.8% |
| CC1=COC(=O)c2ccccc2N1 | 15.3% | 1.65% | -7.1% | 14.6% | 6.05% | 6% |
| COC(=O)/C(C)=C/C=C/C(OC)C(OC(N)=O)/C(C)=C/C(C)C(O)C(CC(C)CC1=C(N)C(=O)C=C(N)C1=O)OC (stereo unspecified) | 9.4% | 10.3% | -6.8% | 46.9% | 5.9% | -18% |
| O=C(O)c1cncc(-c2ccccc2)c1 | 38.2% | 30.7% | 23.4% | 14.1% | 3% | 26% |
| COc1ccc2ccc3nonc3c2c1 | 17.1% | 4.7% | 9% | -40.5% | 6.4% | 1.45% |
| O=C(CC(=O)C(F)(F)F)Nc1cccc2ccccc12 | 6.65% | -3.1% | 10.6% | -84.5% | 0.1% | 1.05% |
| O=C(O)c1ccc(C2CCCCC2O)cc1 (stereo unspecified) | 2.05% | 6.15% | -9.2% | -14.6% | -2% | 0.3% |
| CCCCCOC(=S)S | -2.6% | 11.8% | 32.7% | -12.1% | 13.4% | 29.9% |
| NC1c2c(Br)sc(N3CCCC3)c2C(=O)C1O (stereo unspecified) | 8.05% | -3.5% | -5.25% | -5.35% | -16.4% | -30.3% |
| COC(=O)C1CC(=O)c2cc(OC)ccc2C1 (stereo unspecified) | -1.85% | 2.8% | -7.7% | 6.05% | -7.75% | -27.1% |
| O=C1CCC(N2C(=O)c3ccccc3C2=O)C(=O)O1 (stereo unspecified) | -21.9% | -5.45% | -0.95% | -38% | 8.5% | -12.9% |
| O=C(CC[N+](=O)[O-])OCC1OC(OC(=O)CC[N+](=O)[O-])C(O)C(O)C1O (stereo unspecified) | 23% | 0.85% | 28.4% | 34.1% | 14.8% | 38.8% |
| CC(=O)OC1CC(O)CC2=CCC3C4CCC(C(C)(O)C(O)CC5COC(=O)C5C)C4(C)CCC3C21C (stereo unspecified) | 6.8% | 5.4% | 14.6% | 3.45% | -32.1% | -30.1% |
| CCCCC(CC)(CO)CO | 11.2% | 3.95% | 5.35% | 1.05% | -4.55% | 16.6% |
| CC(=O)SC1CC(=O)OC1=O (stereo unspecified) | -3.1% | -15.3% | 7.1% | 7.8% | 0.2% | 7.85% |
| CCN1C(=O)/C(=C/c2cc([N+](=O)[O-])ccc2OCC(=O)O)SC1=S | -1.85% | -11.3% | 3.5% | -42.8% | 2.55% | 1.4% |
| CNC(=S)N(C1CCCCC1)C1CCCCC1 | 26% | -13.4% | -2.2% | -15% | -10.1% | 37% |
| CCCCCCCCC(=O)N1SC(NC(=O)OC)=Nc2ccccc21 | 98.2% (active) | 98.2% (active) | 98% (active) | 90.2% (active) | 97% (active) | 98.1% (active) |
